Active and inactive are the calls of the source.
assay: growth of efflux-deficient E. coli DRC39 – strain DRC39, OD650, 24 h, E. coli filamentation inducers, primary screen (AID 1178);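 further: growth measured as culture turbidity by optical density at 650 nm; test concentration not given here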; details: E. coli DRC39 acrAB, higher = more signal, called active from +8 up or from −8 down

z-score, inactive:
CC(=O)OC[C@H]1O[C@H](CCON=C(C)C)C=C[C@@H]1OC(C)=O 0.795
O=C1CCCC=C1C(O)C1CCCCC1 (stereo not given) 0.342
COC(=O)CC=C[C@@H](C)[C@@H](C=NOC[C@@H](C)[C@H](OCc1ccccc1)C(C)C)OC -0.213
COC(=O)[C@H](C)NC(=O)CC=C[C@@H](C)[C@@H]1C=C[C@H](O)[C@@H](CO)O1 0.64
C[C@@H](c1ccccc1)N1C(=O)[C@H]2[C@H]3[C@H](O)[C@H](O)CC(=NOCc4ccccc4)[C@@H]3CC[C@H]2C1=O -0.241
O=C1[C@H]2[C@H]3[C@H](O)[C@H](O)CC(=NOC[C@@H](O)COCc4ccco4)[C@@H]3CC[C@H]2C(=O)N1Cc1ccc2c(c1)OCO2 0.764
CCCNC(=O)OC[C@H]1O[C@H](CCON=C2C[C@@H](O)[C@@H](O)[C@@H]3[C@@H]4C(=O)N(CC)C(=O)[C@@H]4CC[C@@H]23)C=C[C@@H]1Oc1ccc(OC)cc1 0.74
CC(C)CON=C1C[C@@H](O)[C@@H](O)[C@@H]2[C@@H]3C(=O)N(Cc4ccc5c(c4)OCO5)C(=O)[C@@H]3CC[C@@H]12 0.146
COc1ccc(COC(=O)NN=C2C[C@@H](O)[C@@H](O)[C@@H]3[C@@H]4C(=O)N([C@@H](C)c5ccccc5)C(=O)[C@@H]4CC[C@@H]23)cc1 0.0247
C[C@@H]1CC[C@H]2C(=O)N3[C@@H](CC[C@@H](C)[C@@H]3c3ccc(Br)cc3)C(=O)N2[C@H]1c1ccc(Br)cc1 -0.124
CCOC(=O)CCN1C(=O)[C@H]2[C@H]3[C@H](O)[C@H](O)CC(=O)[C@@H]3CC[C@H]2C1=O -0.512
COC(=O)[C@H](CCSC)NC(=O)CC=C[C@@H](C)CO -1.07
CCOC(=O)[C@H](Cc1ccccc1)NC(=O)CCC1CC(OC(=O)NCc2cccc3ccccc23)CC2(CCCC(COC(=O)NCCOc3ccccc3)O2)O1 (stereo not given in full) 0.19
COc1ccc(COC(=O)NN=C2C[C@@H](O)[C@@H](O)[C@@H]3[C@@H]4C(=O)N(c5cccc(Oc6ccccc6)c5)C(=O)[C@@H]4CC[C@H]23)cc1 0.829
COc1ccc(OC[C@@H]2CC3[C@@H](c4ccc(Br)cc4)[C@H](C)CC[C@H]3C(=O)O2)cc1 (stereo not given in full) -0.941
COC(=O)[C@H](C)NC(=O)CCC1CC(OC(=O)NCc2cccc3ccccc23)CC2(CCCC(COC(=O)NCCc3ccccc3OC)O2)O1 (stereo not given in full) 0.642
COc1ccc(OC[C@@H](CO)OC)cc1 0.293
COc1ccc(COC(=O)NN=C2C[C@@H](O)[C@@H](O)[C@@H]3[C@@H]4C(=O)N(C[C@@H]5CCCO5)C(=O)[C@@H]4CC[C@@H]23)cc1 1.02
CCOC(=O)[C@H](CC(C)C)NC(=O)CCC1CC(OC(=O)NCc2ccc3c(c2)OCO3)CC2(CCCC(COC(=O)NCCOc3ccccc3)O2)O1 (stereo not given in full) -0.0466
C=CC[C@@H]1C=C[C@H](ON=C(C)CCN2CCCCc3nc(C)c(C)cc32)[C@@H](CO)O1 -0.275
C[C@@H](c1ccccc1)N1C(=O)[C@H]2[C@H]3[C@H](O)[C@H](O)CC(=NOC[C@@H](O)COCc4ccco4)[C@H]3CC[C@H]2C1=O -0.501
COc1ccc(O[C@H]2C=C[C@@H](C#Cc3ccccc3)O[C@@H]2CO)cc1 0.633
COC(=O)[C@@H]1CC[C@H](C)[C@@H](c2ccc(Br)cc2)N1C[C@@H](O)CN=[N+]=[N-] -1.47
CC(C)=CCCC(C)=CCON=C1C[C@@H](O)[C@@H](O)[C@@H]2[C@@H]3C(=O)N(Cc4ccc5c(c4)OCO5)C(=O)[C@@H]3CC[C@@H]12 0.499

assay: growth of efflux-deficient E. coli DRC39 – strain DRC39, OD650, 48 h, E. coli filamentation inducers, primary screen (AID 1179);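 further: screen aims at cell division blockers that make cells filament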; details: E. coli DRC39 delta-acrAB growth, higher = more signal, called active from +8 up or from −8 down

z-score, inactive:
C=CC[C@@H]1C=C[C@H](ON=CC[C@@H]2C=C[C@H](OC(C)=O)[C@@H](COC(C)=O)O2)[C@@H](CO)O1 0.984
C=CC[C@@H]1C=C[C@H](ON=C(C)CCN2CCCc3nc(C)c(C)cc32)[C@@H](CO)O1 -0.0088
CC(=O)OC[C@H]1O[C@H](CC=NO[C@H](C)c2cn([C@@H]3COC[C@H]3O)nn2)C=C[C@@H]1OC(C)=O -0.743
CC(=O)OC[C@H]1O[C@H](CCON=C(C)CCN2CCCc3nc(C)c(C)cc32)C=C[C@@H]1OC(C)=O 0.16
CO[C@H]1COC(=O)[C@H](CCSC)NC(=O)CC=C[C@@H](C)[C@H](OC)COC(=O)[C@@H](OCc2ccccc2)C=C[C@@H]1C 0.238
CN1CCc2nc(-c3ccccc3)c(-c3ccccc3)cc2C1 0.105
CON=C(C)CCN1CCc2nc(-c3ccccc3)c(-c3ccccc3)cc2C1 -2.48
CCN1C(=O)[C@H]2[C@@H]3C(=CC[C@H]2C1=O)C(=O)[C@H]1O[C@H]1[C@H]3O -0.788
CC(C)C(=O)N[C@H]1CCCN1C(=O)C=Cc1ccccc1 -0.898
CCOC(=O)[C@H](CC(C)C)NC(=O)CCC1CC(OC(=O)NCc2ccc3c(c2)OCO3)CC2(CCCC(COC(=O)NCCC(C)C)O2)O1 (stereo not given in full) -0.0965
COC(=O)CC=C[C@@H](C)[C@@H](C=NOC[C@@H](O)COCc1ccco1)NS(=O)(=O)c1ccc(C)cc1 0.124
CON=C(C)CCN1CCCCc2nc(C)c(C)cc21 -0.78
CC(=O)OC[C@H]1O[C@H](CCON=C(C)C)C=C[C@@H]1OC(C)=O -0.844
O=C1CCCC=C1C(O)C1CCCCC1 (stereo not given) 0.456
COC(=O)CC=C[C@@H](C)[C@@H](C=NOC[C@@H](C)[C@H](OCc1ccccc1)C(C)C)OC -0.442
COC(=O)[C@H](C)NC(=O)CC=C[C@@H](C)[C@@H]1C=C[C@H](O)[C@@H](CO)O1 0.384
C[C@@H](c1ccccc1)N1C(=O)[C@H]2[C@H]3[C@H](O)[C@H](O)CC(=NOCc4ccccc4)[C@@H]3CC[C@H]2C1=O -0.0934
O=C1[C@H]2[C@H]3[C@H](O)[C@H](O)CC(=NOC[C@@H](O)COCc4ccco4)[C@@H]3CC[C@H]2C(=O)N1Cc1ccc2c(c1)OCO2 1.29
CCCNC(=O)OC[C@H]1O[C@H](CCON=C2C[C@@H](O)[C@@H](O)[C@@H]3[C@@H]4C(=O)N(CC)C(=O)[C@@H]4CC[C@@H]23)C=C[C@@H]1Oc1ccc(OC)cc1 0.658
CC(C)CON=C1C[C@@H](O)[C@@H](O)[C@@H]2[C@@H]3C(=O)N(Cc4ccc5c(c4)OCO5)C(=O)[C@@H]3CC[C@@H]12 -0.563
COc1ccc(COC(=O)NN=C2C[C@@H](O)[C@@H](O)[C@@H]3[C@@H]4C(=O)N([C@@H](C)c5ccccc5)C(=O)[C@@H]4CC[C@@H]23)cc1 0.528
C[C@@H]1CC[C@H]2C(=O)N3[C@@H](CC[C@@H](C)[C@@H]3c3ccc(Br)cc3)C(=O)N2[C@H]1c1ccc(Br)cc1 -1.38
CCOC(=O)CCN1C(=O)[C@H]2[C@H]3[C@H](O)[C@H](O)CC(=O)[C@@H]3CC[C@H]2C1=O -0.897
COC(=O)[C@H](CCSC)NC(=O)CC=C[C@@H](C)CO -0.576
CCOC(=O)[C@H](Cc1ccccc1)NC(=O)CCC1CC(OC(=O)NCc2cccc3ccccc23)CC2(CCCC(COC(=O)NCCOc3ccccc3)O2)O1 (stereo not given in full) -1.67
COc1ccc(COC(=O)NN=C2C[C@@H](O)[C@@H](O)[C@@H]3[C@@H]4C(=O)N(c5cccc(Oc6ccccc6)c5)C(=O)[C@@H]4CC[C@H]23)cc1 0.751
COc1ccc(OC[C@@H]2CC3[C@@H](c4ccc(Br)cc4)[C@H](C)CC[C@H]3C(=O)O2)cc1 (stereo not given in full) -1.58
COC(=O)[C@H](C)NC(=O)CCC1CC(OC(=O)NCc2cccc3ccccc23)CC2(CCCC(COC(=O)NCCc3ccccc3OC)O2)O1 (stereo not given in full) -0.0569
COc1ccc(OC[C@@H](CO)OC)cc1 0.178
COc1ccc(COC(=O)NN=C2C[C@@H](O)[C@@H](O)[C@@H]3[C@@H]4C(=O)N(C[C@@H]5CCCO5)C(=O)[C@@H]4CC[C@@H]23)cc1 1.11
CCOC(=O)[C@H](CC(C)C)NC(=O)CCC1CC(OC(=O)NCc2ccc3c(c2)OCO3)CC2(CCCC(COC(=O)NCCOc3ccccc3)O2)O1 (stereo not given in full) -0.875
C=CC[C@@H]1C=C[C@H](ON=C(C)CCN2CCCCc3nc(C)c(C)cc32)[C@@H](CO)O1 -0.681
C[C@@H](c1ccccc1)N1C(=O)[C@H]2[C@H]3[C@H](O)[C@H](O)CC(=NOC[C@@H](O)COCc4ccco4)[C@H]3CC[C@H]2C1=O -0.267
COc1ccc(O[C@H]2C=C[C@@H](C#Cc3ccccc3)O[C@@H]2CO)cc1 0.14
COC(=O)[C@@H]1CC[C@H](C)[C@@H](c2ccc(Br)cc2)N1C[C@@H](O)CN=[N+]=[N-] -2.14
CC(C)=CCCC(C)=CCON=C1C[C@@H](O)[C@@H](O)[C@@H]2[C@@H]3C(=O)N(Cc4ccc5c(c4)OCO5)C(=O)[C@@H]3CC[C@@H]12 -0.588
